The panel holds about 83,000 compounds, 20% with a hit somewhere; the sample as a whole holds those more often.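 Cell lines were cultured in 96-well plates, exposed to a single compound concentration, and assessed for percent growth 48 hours later.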 Values without a mark were called inactive. Calls of active or inactive are those of the source. The calls were made as follows: active = growth percent below 10; inactive = the rest.

Among the test systems are DU-145 prostate; K-562 leukemia; MALME-3M melanoma; MDA-MB-231 breast; RXF 393 renal; SF-268 CNS; SF-295 CNS; SF-539 CNS; UACC-257 melanoma; M14 melanoma; HCT-15 colon; HT29 colon; SNB-75 CNS; SNB-19 CNS; U251 CNS; PC-3 prostate; SK-MEL-5 melanoma; UACC-62 melanoma; LOX IMVI melanoma; SK-MEL-28 melanoma.
Assay in all cases: NCI-60 one-dose screen, 48 h (100 = growth as untreated, 0 = no growth, -100 = all killed)
What all share (settings): 10 µM unless noted

For `O=C(Nc1ccc(Cl)c(C(F)(F)F)c1)Nc1ccc2c(ccn2C(=O)c2cccc(F)c2)c1`, the growth was 24.5% in the assay on DU-145 prostate; 11.4% with K-562 leukemia; 56% in the assay on MALME-3M melanoma; 87% in the assay on MDA-MB-231 breast; 28.7% in the assay on RXF 393 renal; 55.4% with SF-268 CNS. For the same compound, the growth with SF-295 CNS is 5.17% (active); with SF-539 CNS, 66.7%; in the assay with UACC-257 melanoma it was 60.6%; with M14 melanoma it was 56.2%; with HCT-15 colon, 17%; in the assay on HT29 colon, 39.8%. The growth in the assay on SNB-75 CNS was 55%; in the assay on SNB-19 CNS, 39.7%; in the assay with U251 CNS, 23.3%; in the assay with PC-3 prostate it was 9.11% (active); with SK-MEL-5 melanoma it was 62.9%; in the assay on UACC-62 melanoma, 39.7%. The growth in the assay with LOX IMVI melanoma was 38.4%; in the assay on SK-MEL-28 melanoma, 46.6%.
As to `C#CCOc1ccccc1/C=N/Nc1nc(-c2ccc(Cl)cc2)cs1`, the growth in the assay on DU-145 prostate is 104%; in the assay on K-562 leukemia, 86.2%; in the assay with MALME-3M melanoma, 97.2%; with MDA-MB-231 breast it was 86.4%; in the assay on RXF 393 renal it was 102%; in the assay on SF-268 CNS, 98.9%. Moreover, the growth is 109% in the assay on SF-295 CNS; 89.5% in the assay on SF-539 CNS; 102% in the assay on UACC-257 melanoma; 94% with M14 melanoma; 104% with HCT-15 colon; 106% with HT29 colon. Further, the growth in the assay on SNB-75 CNS is 92.5%; in the assay on SNB-19 CNS, 97.9%; with U251 CNS, 99.2%; in the assay with PC-3 prostate it was 86.5%; in the assay on SK-MEL-5 melanoma it was 98.3%; in the assay with UACC-62 melanoma, 85.7%. Also, the growth in the assay on LOX IMVI melanoma was 95.1%; in the assay on SK-MEL-28 melanoma, 98.1%.
`Cc1nc(N)sc1-c1csc(Nc2ccc(C(F)(F)F)cc2)n1`: the growth in the assay on DU-145 prostate is 35.8%; with K-562 leukemia it was 22.5%; in the assay with MALME-3M melanoma, 10.1%; with MDA-MB-231 breast, 20.1%; in the assay with RXF 393 renal it was 18.3%; in the assay with SF-268 CNS, 49.5%. The growth in the assay with SF-295 CNS was 7.89% (active); in the assay with SF-539 CNS, 27.1%; in the assay with UACC-257 melanoma it was 37.2%; in the assay on M14 melanoma it was 28.4%; in the assay with HCT-15 colon, 7.03% (active); in the assay on HT29 colon, -27.6% (active). Besides, the growth in the assay on SNB-75 CNS is 56.5%; in the assay on SNB-19 CNS it was 47.3%; in the assay on U251 CNS, 53.3%; with PC-3 prostate, 36.5%; with SK-MEL-5 melanoma it was -43% (active); in the assay with UACC-62 melanoma it was 22.2%. For the same compound, the growth is 6.07% (active) with LOX IMVI melanoma and 42.1% in the assay on SK-MEL-28 melanoma.
As to `COc1ccc(-c2cc(-c3ccc(N4CCOCC4)cc3)n3c(n2)nc2ccccc23)cc1OC`, the growth with DU-145 prostate was 91.2%; in the assay on K-562 leukemia, 68.9%; in the assay with MALME-3M melanoma, 93.3%; in the assay with MDA-MB-231 breast it was 70.9%; in the assay with RXF 393 renal, 72.8%; with SF-268 CNS, 90.7%. The growth in the assay with SF-295 CNS is 100%; in the assay on SF-539 CNS, 76.7%; with UACC-257 melanoma it was 97.7%; in the assay with M14 melanoma, 93.1%; in the assay with HCT-15 colon it was 83.1%; in the assay on HT29 colon it was 105%. In addition, the growth in the assay on SNB-75 CNS is 83.3%; in the assay on SNB-19 CNS, 85.1%; in the assay on U251 CNS, 86.1%; in the assay with PC-3 prostate, 73%; in the assay on SK-MEL-5 melanoma, 55.8%; in the assay with UACC-62 melanoma, 94.3%. Moreover, the growth with LOX IMVI melanoma is 78.4%; in the assay with SK-MEL-28 melanoma, 94.4%.
As for `CC(Nc1c(C#N)cnc2ccc(-c3cncc(-c4n[nH]c(=O)o4)c3)cc12)c1ccccc1` (stereo not given), the growth in the assay on DU-145 prostate is 8.39% (active); with K-562 leukemia it was 28.5%; in the assay with MALME-3M melanoma, -8.08% (active); with MDA-MB-231 breast, 17.2%; in the assay with RXF 393 renal, -24% (active); in the assay on SF-268 CNS it was 12.2%. Besides, the growth is -7.24% (active) with SF-295 CNS; -12.8% (active) in the assay with SF-539 CNS; 34.2% in the assay on UACC-257 melanoma; 18.7% in the assay with M14 melanoma; 10.4% in the assay with HCT-15 colon; 20.2% in the assay with HT29 colon. Also, the growth is 7.1% (active) in the assay on SNB-75 CNS; 11.1% in the assay with SNB-19 CNS; 17.6% in the assay on U251 CNS; 18.9% in the assay with PC-3 prostate; -84.8% (active) in the assay with SK-MEL-5 melanoma; -37% (active) in the assay on UACC-62 melanoma. For the same compound, the growth with LOX IMVI melanoma was -8.49% (active); in the assay with SK-MEL-28 melanoma, 11.2%.
With `COC(=O)CNC(=O)c1cccc(-c2cc(=O)c3c(OC)c(OC)c(OC)cc3o2)c1`, the growth in the assay on DU-145 prostate is 108%; with K-562 leukemia it was 125%; with MALME-3M melanoma it was 95.2%; in the assay on MDA-MB-231 breast it was 101%; in the assay on RXF 393 renal, 99.4%; in the assay with SF-268 CNS, 101%. For the same compound, the growth in the assay on SF-295 CNS was 101%; with SF-539 CNS, 103%; in the assay with UACC-257 melanoma, 103%; in the assay on M14 melanoma, 103%; in the assay with HCT-15 colon it was 96%; in the assay with HT29 colon it was 110%. Besides, the growth is 99.5% in the assay on SNB-75 CNS; 92.6% with SNB-19 CNS; 106% in the assay with U251 CNS; 95.6% in the assay with PC-3 prostate; 98.6% with SK-MEL-5 melanoma; 90.2% with UACC-62 melanoma. For the same compound, the growth with LOX IMVI melanoma was 97.5%; in the assay on SK-MEL-28 melanoma, 106%.
With `COc1ccccc1N1CCN(C2=C(Cl)C(=O)c3ncccc3C2=O)CC1`, the growth in the assay with DU-145 prostate is 48%; in the assay with K-562 leukemia it was 9.05% (active); in the assay on MALME-3M melanoma it was 58.8%; with MDA-MB-231 breast it was 86.4%; in the assay on RXF 393 renal, 71%; with SF-268 CNS, 87.6%. For the same compound, the growth in the assay with SF-295 CNS is 107%; in the assay on SF-539 CNS it was 95%; with UACC-257 melanoma it was 95%; in the assay on M14 melanoma, 88.1%; in the assay with HCT-15 colon, 55.5%; in the assay on HT29 colon it was 111%. Besides, the growth with SNB-75 CNS was 86%; in the assay with SNB-19 CNS, 88.8%; in the assay with U251 CNS it was 102%; in the assay with PC-3 prostate, 79%; in the assay on SK-MEL-5 melanoma, 96.4%; with UACC-62 melanoma, 83%. Besides, the growth in the assay on LOX IMVI melanoma is 50.2%; in the assay on SK-MEL-28 melanoma it was 98.4%.
`CN(C)CCCOc1ccc(C(=C(c2ccccc2)C2CCCC2)c2ccc(OCCCN(C)C)cc2)cc1`: the growth was -99% (active) with DU-145 prostate; -4.67% (active) in the assay with K-562 leukemia; -89.6% (active) in the assay on MALME-3M melanoma; -86.4% (active) in the assay with MDA-MB-231 breast; -83.1% (active) in the assay on RXF 393 renal; -81.9% (active) in the assay with SF-268 CNS. Moreover, the growth with SF-295 CNS was -82% (active); with SF-539 CNS it was -89.4% (active); in the assay with UACC-257 melanoma it was -88.7% (active); with M14 melanoma, -80.7% (active); in the assay with HCT-15 colon it was -89.2% (active); in the assay with HT29 colon it was -86.3% (active). For the same compound, the growth with SNB-75 CNS is -66.1% (active); in the assay with SNB-19 CNS, -80.4% (active); with U251 CNS, -74.4% (active); with PC-3 prostate, -65.5% (active); in the assay on SK-MEL-5 melanoma, -95.7% (active); in the assay with UACC-62 melanoma, -91.6% (active). Also, the results for the growth in the assay on LOX IMVI melanoma and with SK-MEL-28 melanoma were -84.3% (active) and -96.4% (active), respectively.

The record behind these values is PubChem BioAssay (NCI).
